The inhibition is the relative decrease from the control value, in per cent.

This is an account of results in PubChem BioAssay AID624416 (The Scripps Research Institute Molecular Screening Center, 2012).

The campaign covered roughly 360,000 compounds. About 1,500 (0.42%) were called active. The entries come from a sample that favours actives as a whole. Values without a mark were called inactive. Cut-off read from the data, not from the text of the source: active = inhibition above about 8.5%; inactive = the rest.

This assay relates to HIV-1 gp120 / PG9 antibody interaction. Description: small molecules engaging PG9 antibody – biochemical, TR-FRET, primary screen (AID 624416). The following applies: TR-FRET gp120-PG9 antibody binding; at 6.7 µM; stronger effect = higher value. Background: In TR-FRET formats the signal depends on donor and acceptor labels being close together.
`CSc1nnc(SCc2nc3sc(C(=O)O)c(C)c3c(=O)[nH]2)s1`: the inhibition was -1.42%.
In the case of `N#Cc1cccc(C(=O)NCC2CCN(C(=O)C(=O)c3cc4ccccc4o3)CC2)c1`, the inhibition was -0.57%.
On to `O=C(COC(=O)c1ccccc1Cl)NC1CCCCCCC1`, for which the inhibition was -1.4%.
With `CCOC(=O)Cn1c2c(n(-c3ccc(F)cc3)c1=O)C=C(c1ccccc1)[C@@H](C)C(C(=O)N(C)C1CCCCC1)=C2`, the inhibition is 1.82%.
As for `CC1CCN(S(=O)(=O)c2ccc3[nH]c(=O)ccc3c2)CC1`, the inhibition was 0.02%.
Then `N#CC1=C(N)Oc2[nH]c(=S)[nH]c(=O)c2C12C(=O)Nc1ccccc12` (stereo not given), with -2.89%.
As to `CCCCOCC1CN(CCCC)S(=O)(=O)c2c(Oc3ccc(F)cc3)cccc2O1` (stereo not given), the inhibition was -0.05%.
Consider `O=C(NCCOc1ccccc1)c1ccccc1F`, for which the inhibition was -0.63%.
Then `Cc1cc(Nc2cccc(C)c2C)n2ncnc2n1`, with 0.14%; and `O=C(NCc1ccc(Cl)cc1)c1cc(=O)nc2sc(-c3ccccc3)nn12`, with -2.19%.
Turning to `COC(=O)Cc1nnn2c1[C@H](C)[C@@H](OC)c1cc(Br)ccc1-2`, the inhibition is 0.07%.
Then `COC(=O)c1ccc(NC(=S)Nc2cccc(C)n2)cc1`, with 17.4% (active); and `COC(=O)C1=C(C)N(Cc2cccc(C(F)(F)F)c2)C(=NCc2ccccc2)NC1c1ccc(Cl)cc1` (stereo not given), with -1.36%; and `CCc1c(-c2ccccc2OC)ncn1CCc1ccccc1OC`, with 0.74%.
Then `Cc1nc(NC(=O)C(C)(C)C)sc1[N+](=O)[O-]`, with -0.45%; and `O=C(Nc1c(Cl)c(C2CC2)nn1-c1ccccc1)C(Cl)(Cl)Cl`, with 0.67%; and `COc1ccc(-c2csc(NC(=O)c3ccc(N4C(=O)CCC4=O)cc3)n2)cc1OC`, with 8.78% (active).
With `Cc1ccc(-n2ncc3c2ncn2nc(-c4ccco4)nc32)c(C)c1`, the inhibition is 1.54%.
Take `O=C(COC(=O)c1cccc(Br)c1)Nc1cccc2c1C(=O)c1ccccc1C2=O`: the inhibition is 12% (active).
Then `CC(C)(C)c1ccc(S(=O)(=O)NCC2CCN(C(=O)C(=O)c3cc4ccccc4o3)CC2)cc1`, with -1.81%.
As for `CN1CCCc2nc(-c3ccccc3)ccc21`, the inhibition is -1.37%.
With `O=C1C(=O)N(CCN2CCOCC2)C(c2ccccn2)/C1=C(/O)c1ccc(Cl)cc1` (stereo not given), the inhibition was 0.67%.
Then `O=C(NCc1ccc(Cl)cc1)c1cc2c(nc3sccn32)s1`, with 28.4% (active).
In the case of `C[C@H](CO)N1C[C@H](C)[C@@H](CN(C)C(=O)Nc2ccccc2F)OCc2cn(nn2)CCCC1=O`, the inhibition is 0.59%.
As for `NC(=O)c1ncn([C@@H]2O[C@H](C(=O)O)[C@@H](O)[C@H]2O)n1`, the inhibition is -0.47%.
As to `O=C(NCCc1ccccn1)c1cc(C(=O)C2CCCCC2)c[nH]1`, the inhibition was 10.2% (active).
Then `O=C(COC(=O)c1cccc(Cl)c1Cl)NC1CCCCCC1`, with -0.6%; and `Cc1[nH]c2ccccc2c1SCC(=O)Nc1nccs1`, with -0.77%.
As to `COC(=O)[C@]12C[C@H](CC(=O)NCCCCc3ccccc3)C(=O)N(Cc3ccc4c(c3)OCO4)C1=C[C@H](C(C)(C)C)O[C@@H]2C`, the inhibition was 1.2%.
As to `COC(=O)[C@]12C[C@H](CC(=O)NCc3cccc(C(F)(F)F)c3)C(=O)N(Cc3ccc4c(c3)OCO4)C1=C[C@H](COCc1ccccc1)O[C@@H]2C`, the inhibition was -1.16%.
Regarding `CC(C)(C)C(c1nc2ccccc2[nH]1)n1c(Cc2csc3ccccc23)nc2ccccc21` (stereo not given), the inhibition was 3.67%.
With `COc1cccc(CNC(=O)[C@H]2CCCN2C(=O)[C@H]2CCCN2C(=O)C2CCCCC2)c1`, the inhibition is 1.65%.
In the case of `Cc1ccc(NC(=O)N2c3ccccc3SC2c2ccco2)c(C)c1` (stereo not given), the inhibition was 0.01%.
Then `CCOc1ccc(C(=O)COC(=O)c2ccc(-n3cnnn3)cc2)cc1`, with 11.4% (active); and `COc1ccc(NC(=O)CSc2nnc(Cc3ccccc3)c(=O)n2N)cc1`, with -0.48%.
Take `CC(=O)C1=C(C)N(Cc2ccc(Cl)cc2)C(=S)NC1c1ccc(F)cc1` (stereo not given): the inhibition was -2.38%.
On to `N#Cc1ccccc1Sc1ccccc1C(=O)OCC(=O)NC1CCCCC1`, for which the inhibition was 33% (active).
Then `COc1ccc(C(=O)COC(=O)C(O)c2ccccc2)c(OC)c1` (stereo not given), with -2.12%; and `CC(C)[C@H]1COCCS(=O)(=O)N1Cc1ccccc1-c1cccc2c1sc1ccccc12`, with -1.17%; and `Nc1ncnc2c1ncn2[C@@H]1O[C@H](C(=O)N[C@@H](CCc2ccccc2)C(=O)NCC(=O)N2CCOCC2)[C@@H](O)[C@H]1O`, with -1.35%.
With `CCCCCCCCN1C(=O)[C@@H](CC(=O)N2CCN(C(=O)OCC)CC2)C[C@@]2(C(=O)OC)C1=C[C@H](C1CCCC1)O[C@@H]2C`, the inhibition is -1.72%.
Regarding `COc1ccc(CCNC(=O)COC(=O)c2cnc(Cl)c(Cl)c2)cc1`, the inhibition was -0.95%.
For `N#Cc1ccccc1NC(=O)c1cccc(COc2ccc(Cl)cc2Cl)c1`, the inhibition was 19.9% (active).
`COC(=O)C(C(=O)OC)c1ccccc1NS(=O)(=O)c1cccc2ccccc12`: the inhibition was 0.18%.
Then `Cc1cc(C)cc(NC(=O)C2CCCN(S(=O)(=O)c3ccc4[nH]c(=O)ccc4c3)C2)c1` (stereo not given), with 11.4% (active).
`COC(=O)c1ccc(CN2C(=O)[C@]3(OCCC=C[C@H]3C)c3c(Br)cccc32)cc1`: the inhibition is 0.64%.
With `CN[C@H]1C[C@H]2c3[nH]c4c(-c5ccccc5)cccc4c3CCN2C(=O)[C@H]1[C@H](C)O`, the inhibition was -0.87%.
Consider `CC1Cc2cc(/C(O)=C3\C(=O)C(=O)N(CCN4CCOCC4)C3c3ccccc3F)ccc2O1` (stereo not given), for which the inhibition is 13.2% (active).
As to `COCCNC(=O)c1ccccc1-c1nc(-c2ccccc2Cl)no1`, the inhibition is -2.1%.
Regarding `COc1ccc(Cl)cc1NC(=O)CN1CCN(C(=O)N2CCOCC2)CC1`, the inhibition was 1.73%.
Then `CC(NS(=O)(=O)c1ccc(Cl)cc1)C(=O)Nc1ccc2c(c1)OCCO2` (stereo not given), with 0.53%.
For the molecule `COc1ccc(NC(=O)N(C)C[C@@H]2OCCCC[C@@H](C)Oc3ccc(NC(=O)NC4CCCCC4)cc3C(=O)N([C@H](C)CO)C[C@@H]2C)cc1`, the inhibition is -0.95%.
With `CCCOc1ccc(C2C(C(=O)c3ccc(C)o3)=C(O)C(=O)N2CCCn2ccnc2)cc1` (stereo not given), the inhibition was 54.6% (active).
Consider `CCOC(=O)C1=C(C(=O)OCC)C2N(Cc3ccc(C#N)cc3)c3ccccc3[C@@]23C[C@@H](C(=O)OC)N(S(=O)(=O)c2ccc(F)cc2)C3=N1` (stereo not given in full), for which the inhibition was -0.21%.
As to `O=C(NN=Cc1ccco1)C(=O)Nc1ccc(Cl)c([N+](=O)[O-])c1`, the inhibition is -2.26%.
Then `Cc1nc(-c2ccccc2)sc1-c1nnc(C2CC2)o1`, with -1.07%.
For `COc1cc(NC(=O)c2ccc(-c3csc(C)n3)cc2)c(OC)cc1Cl`, the inhibition is -0.71%.
As for `Cc1cc2c(cc1C)N1C(=O)c3cc4ccccc4cc3NC(=O)C1C(=O)N2` (stereo not given), the inhibition was 9.79% (active).
Then `COc1ccccc1CCn1cnc(-c2ccccc2)c1C(C)C`, with 2.18%; and `COCCNc1nc(Nc2ccccc2Cl)c2sc(-c3ccccc3)cc2n1`, with 1.58%.
Then `COc1cccc(-n2c(SCC(=O)c3c[nH]c4ccccc34)nc3ccccc3c2=O)c1`, with 35.5% (active); and `CC[C@H](NC(=O)[C@H](Cc1ccccc1)NC(=O)[C@H]1O[C@@H](n2cnc3c(=O)[nH]c(N)nc32)[C@H](O)[C@@H]1O)c1ccccc1`, with 1.17%; and `Cc1ccc(C(=O)NCC(=O)OCc2nnc(-c3ccccc3)o2)cc1`, with 1.54%.
As to `COc1ccc(NC(=O)CC(NC(C)c2ccccc2)C(=O)O)cc1` (stereo not given), the inhibition is -1.77%.
As to `C[C@H](O)[C@@H]1C(=O)N2CCc3c([nH]c4c(-c5ccc6c(c5)OCO6)cccc34)[C@@H]2C[C@@H]1N(C)C(=O)c1ccco1`, the inhibition is -1.4%.
Then `C=CCn1c(=NC(=O)c2ccc(S(=O)(=O)N3CCCC3)cc2)sc2cc(NC(C)=O)ccc21`, with 13% (active); and `N#C/C=C1\Sc2ccccc2C(=O)N1CC(=O)N1CCN(S(=O)(=O)c2ccccc2)CC1`, with 16.5% (active).
Then `COc1cc(N)c(Cl)cc1C(=O)OCC(=O)c1ccc2c(c1)NC(=O)CO2`, with -0.01%; and `Cc1cc(C(F)(F)F)nc(SCC(=O)Nc2nccs2)n1`, with 0.14%; and `COc1cccc(NC(=O)N(C)C[C@@H]2OCc3cn(nn3)CCCC(=O)N([C@@H](C)CO)C[C@H]2C)c1`, with 0.85%.
`CCOC(=O)N1CCN(S(=O)(=O)c2ccc(-n3cnnn3)cc2)CC1`: the inhibition is -0.23%.
For `COCc1[nH]nc2c1C(c1ccccc1)N(c1ccccc1)C2=O` (stereo not given), the inhibition was 0.32%.
With `Nc1ncnc2c1ncn2[C@@H]1O[C@H](C(=O)N[C@@H](CCc2ccccc2)C(=O)N2CCCN(Cc3cccs3)CC2)[C@@H](O)[C@H]1O`, the inhibition is 0.34%.
For the molecule `CCOc1ccc2nc(N3CCCN(C(=O)Nc4ccccc4C)CC3)c(C#N)cc2c1`, the inhibition was 1.36%.
Then `COCc1cc(N2CCN(C(=O)OC(C)(C)C)C[C@@H]2C)ccc1N1CCN(Cc2ccccc2)[C@H](C)C1`, with 0.37%.
`COc1ccccc1Cc1c(-c2ccc(F)cc2)nc2ccc(C)cn12`: the inhibition was 1.73%.
For `O=c1[nH]c(-c2ccccc2)cn1C1CCN(Cc2ccc(-c3nc4ccc(F)cc4nc3-c3ccccc3)cc2)CC1`, the inhibition is 1.31%.
Then `O=C(Nc1ccn(Cc2ccccc2F)n1)c1ccc(COc2ccc(Cl)cc2Cl)o1`, with 1.3%.
Then `O=C(OCc1ccccc1F)c1ccc2c(c1)OCCO2`, with -1.71%.
Take `O=C(COC(=O)c1cc2c(s1)CCCC2)NCc1ccccc1Cl`: the inhibition was -0.89%.
Regarding `O=S1(=O)c2c(cccc2N2CCCCC2)O[C@H](COCc2ccccc2)CN1C1CC1`, the inhibition was -1.69%.
Then `CC(=O)c1sc2nc(SCC(=O)N3CCCCC3)[nH]c(=O)c2c1C`, with 21.1% (active); and `CSc1nc2c(c(=O)[nH]1)C(c1cccc(Cl)c1Cl)CC(=O)N2` (stereo not given), with -0.61%.
Then `CCOc1cccc(NC(=O)Cn2nc(-c3ccc4c(c3)OCCO4)ccc2=O)c1`, with 9.11% (active); and `O=C(COC(=O)c1cccc(Cl)c1)Nc1ccc2[nH]c(=O)[nH]c2c1`, with 0.75%.
